This experiment relates to NCI-H1944. The experiment can be described thus: normalised cell viability (NPI; 0 = phenylarsine oxide control, 1 = DMSO control) (fraction of DMSO control); NCI-H1944 is a non-small cell lung cancer line; higher = more viable cells (less compound toxicity). As to conditions: 6 days.
Setting [1] is: glucocorticoid arm: hydrocortisone 2.75 uM co-treatment, compound 1 µM.
[2] abbreviates: glucocorticoid arm: hydrocortisone 2.75 uM co-treatment, compound 5 µM.
The mark [3] stands for this setting: glucocorticoid arm: hydrocortisone 2.75 uM pre-treated 2 days and continued, compound 1 µM.
Setting [4] is: glucocorticoid arm: hydrocortisone 2.75 uM pre-treated 2 days and continued, compound 5 µM.
The mark [5] stands for this setting: glucocorticoid arm: vehicle, compound 1 µM.
The mark [6] stands for this setting: glucocorticoid arm: vehicle, compound 5 µM.

Structures are written as SMILES. Counter-ions that a name gives are not always drawn. ± gives the standard deviation of the averaged measurements. The full ranking holds about 1,900 compounds; the median of “normalised cell viability (NPI; 0 = phenylarsine oxide control, 1 = DMSO control)” is about 1, and the lowest 2% start at about 0.039. What follows is part of a selection rich in the lowest values, with near analogues and random picks from the rest.
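Further: CTB read-out in 384-well plates, triplicate wells, NPI normalised per plate against 1 µM phenylarsine oxide (0) and 0.1% DMSO (1) controls.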

For `CCCCN(Cc1ccc(C(=O)NO)cc1)C(=O)Nc1ccccc1` [Nexturastat A], the normalised cell viability runs as follows: under setting [1], 0.949 ± 0.017; under setting [2], 0.9863 ± 0.0097; under setting [3], 0.97 ± 0.02; under setting [4], 0.963 ± 0.027; under setting [5], 1.001 ± 0.009; under setting [6], 0.967 ± 0.014.
Take `CC(C)[C@H](C(=O)Nc1ccc(C(=O)NO)cc1)c1ccccc1`: the normalised cell viability under setting [1] was 0.752 ± 0.021; the normalised cell viability under setting [2] worked out at 0.00258 ± 0.00047; the normalised cell viability under setting [3] came to 0.897 ± 0.021; the normalised cell viability under setting [4] amounted to 0.00754 ± 0.0016; the normalised cell viability under setting [5] worked out at 0.172 ± 0.0081; the normalised cell viability under setting [6] came out at 0.00052 ± 0.00049.
As to `N#CC(=C(/N)Sc1ccccc1N)/C(C#N)=C(\N)Sc1ccccc1N`, the normalised cell viability amounted to 1.02 ± 0.011 under setting [1]; 1.08 ± 0.025 under setting [2]; 0.976 ± 0.016 under setting [3]; 1.01 ± 0.027 under setting [4]; 1.023 ± 0.0058 under setting [5]; 1.02 ± 0.015 under setting [6].
Regarding `CC#CCOC(=O)c1c(C)nc2sc3c(c2c1N)CCC(O)C3` (stereo not drawn), the normalised cell viability under setting [1] stood at 1.02 ± 0.021; the normalised cell viability under setting [2] turned out to be 1 ± 0.019; the normalised cell viability under setting [3] came out at 1.03 ± 0.038; the normalised cell viability under setting [4] worked out at 1.03 ± 0.017; the normalised cell viability under setting [5] was found to be 1.013 ± 0.0058; the normalised cell viability under setting [6] was 1.013 ± 0.0058.
`COC1=C(OC)C(=O)c2ccccc2C1=O` [2,3-Dimethoxy-1,4-naphthoquinone]: the normalised cell viability under setting [1] worked out at 0.994 ± 0.01; the normalised cell viability under setting [2] came to 0.905 ± 0.047; the normalised cell viability under setting [3] was 0.994 ± 0.0066; the normalised cell viability under setting [4] was found to be 0.956 ± 0.01; the normalised cell viability under setting [5] came out at 0.997 ± 0.0027; the normalised cell viability under setting [6] came out at 0.8913 ± 0.0032.
Turning to `CCCCCC[C@@H]([C@@H](C)O)n1cnc2c(N)ncnc21` [erythro-9-(2-Hydroxy-3-nonyl)adenine hydrochloride], the normalised cell viability by setting is: under setting [1], 0.999 ± 0.001; under setting [2], 0.992 ± 0.024; under setting [3], 0.987 ± 0.012; under setting [4], 0.997 ± 0.023; under setting [5], 0.973 ± 0.0053; under setting [6], 0.9777 ± 0.0055.
`CCCCCCCCCCCCCCCCCCOCC(COP(=O)([O-])OCC[N+](C)(C)C)OC` (stereo not drawn): the normalised cell viability by setting is: under setting [1], 1.006 ± 0.0063; under setting [2], 0.993 ± 0.015; under setting [3], 0.9897 ± 0.0011; under setting [4], 0.989 ± 0.028; under setting [5], 0.9853 ± 0.0049; under setting [6], 0.9957 ± 0.0059.
For the molecule `CC(C)c1ccccc1Cc1cc(C(=O)Nc2ccc(S(=O)(=O)c3ccccc3C(C)(C)C)cc2)c(O)c(O)c1O`, the normalised cell viability is, setting by setting: under setting [1], 0.9933 ± 0.0099; under setting [2], 0.826 ± 0.049; under setting [3], 0.998 ± 0.014; under setting [4], 0.961 ± 0.018; under setting [5], 1.007 ± 0.0058; under setting [6], 0.813 ± 0.033.
Consider `CC(=O)NCC(=O)N1[C@@H]2CC[C@H]1c1ccc(Nc3ncc(C(F)(F)F)c(NC4CCC4)n3)cc12`, for which the normalised cell viability runs as follows: under setting [1], 0.712 ± 0.0091; under setting [2], 0.552 ± 0.019; under setting [3], 0.83 ± 0.0095; under setting [4], 0.717 ± 0.01; under setting [5], 0.301 ± 0.018; under setting [6], 0.201 ± 0.017.
For the molecule `C/C(=C\c1csc(C)n1)[C@@H]1C[C@@H]2O[C@]2(C)CCC[C@H](C)[C@H](O)[C@@H](C)C(=O)C(C)(C)[C@@H](O)CC(=O)N1` [Ixabepilone], the normalised cell viability is, setting by setting: under setting [1], 0.132 ± 0.012; under setting [2], 0.146 ± 0.018; under setting [3], 0.484 ± 0.023; under setting [4], 0.477 ± 0.05; under setting [5], 0.0322 ± 0.0044; under setting [6], 0.032 ± 0.004.
Turning to `CC(C)C[C@@H]1NC(=O)[C@@H](C(C)C)NC(=O)[C@@H]2CCCN2C(=O)[C@@H](CC(=O)O)NC(=O)[C@@H](Cc2c[nH]c3ccccc23)NC1=O`, the normalised cell viability by setting is: under setting [1], 1.01 ± 0.014; under setting [2], 1 ± 0.018; under setting [3], 1.02 ± 0.025; under setting [4], 1.003 ± 0.0061; under setting [5], 0.9943 ± 0.005; under setting [6], 1.013 ± 0.0058.
In the case of `Cc1ncc(-c2ccnc(Nc3ccc(S(C)(=O)=O)cc3)n2)n1C(C)C`, the normalised cell viability amounted to 0.584 ± 0.057 under setting [1]; 0.062 ± 0.0037 under setting [2]; 0.705 ± 0.061 under setting [3]; 0.319 ± 0.083 under setting [4]; 0.191 ± 0.045 under setting [5]; 0.0177 ± 0.0014 under setting [6].
Turning to `CN(C)CCC(c1ccc(Cl)cc1)c1ccccn1` (single isomer, unassigned; (+)) [(+)-Chlorpheniramine maleate], the normalised cell viability under setting [1] turned out to be 0.9827 ± 0.0045; the normalised cell viability under setting [2] worked out at 0.997 ± 0.012; the normalised cell viability under setting [3] worked out at 0.979 ± 0.004; the normalised cell viability under setting [4] stood at 1.005 ± 0.0071; the normalised cell viability under setting [5] came out at 0.968 ± 0.011; the normalised cell viability under setting [6] stood at 0.978 ± 0.003.
For `CCCCC1(C2CCCC2)Cc2cc(OCC(=O)O)c(Cl)c(Cl)c2C1=O` (stereo in doubt) [R(+)-Butylindazone], the normalised cell viability under setting [1] turned out to be 0.9903 ± 0.0064; the normalised cell viability under setting [2] was 0.958 ± 0.011; the normalised cell viability under setting [3] came out at 0.988 ± 0.01; the normalised cell viability under setting [4] was found to be 0.965 ± 0.028; the normalised cell viability under setting [5] is 0.983 ± 0.006; the normalised cell viability under setting [6] worked out at 0.9887 ± 0.004.
For the molecule `Cc1[nH]c(=O)c(C#N)cc1-c1ccncc1` [Milrinone], the normalised cell viability came to 0.996 ± 0.013 under setting [1]; 1.001 ± 0.0083 under setting [2]; 0.998 ± 0.0035 under setting [3]; 1.05 ± 0.081 under setting [4]; 0.9903 ± 0.009 under setting [5]; 0.993 ± 0.015 under setting [6].
Take `O=C1NCCc2[nH]c(-c3ccncc3)cc21`: the normalised cell viability by setting is: under setting [1], 1.02 ± 0.015; under setting [2], 0.0894 ± 0.0076; under setting [3], 0.9933 ± 0.0072; under setting [4], 0.145 ± 0.006; under setting [5], 0.916 ± 0.016; under setting [6], 0.0151 ± 0.0021.
As to `O=C1NC(=O)/C(=C/c2ccc3nccc(-c4ccncc4)c3c2)S1`, the normalised cell viability came out at 0.697 ± 0.026 under setting [1]; 0.836 ± 0.011 under setting [2]; 0.73 ± 0.039 under setting [3]; 0.848 ± 0.026 under setting [4]; 0.886 ± 0.023 under setting [5]; 0.932 ± 0.027 under setting [6].
For the molecule `CCCCCCCCCCCCCCCCCC(=O)OC(CC(=O)O)C[N+](C)(C)C` (racemic) [DL-Stearoylcarnitine chloride], the normalised cell viability came out at 0.9967 ± 0.0042 under setting [1]; 0.906 ± 0.03 under setting [2]; 1.01 ± 0.019 under setting [3]; 0.993 ± 0.0017 under setting [4]; 1.013 ± 0.0058 under setting [5]; 0.99967 ± 0.00058 under setting [6].
As to `CNc1ncnc2c1ncn2[C@H]1C[C@H](OP(=O)(O)O)[C@@H](COP(=O)(O)O)O1`, the normalised cell viability runs as follows: under setting [1], 0.991 ± 0.0056; under setting [2], 0.987 ± 0.029; under setting [3], 1 ± 0.016; under setting [4], 0.981 ± 0.027; under setting [5], 0.996 ± 0.0061; under setting [6], 0.9943 ± 0.0047.
As for `C[C@H](O)[C@H](O)[C@H]1CNc2nc(N)[nH]c(=O)c2N1` [(6R)-5,6,7,8-Tetrahydro-L-biopterin dihydrochloride], the normalised cell viability under setting [1] came out at 1.02 ± 0.011; the normalised cell viability under setting [2] stood at 1.01 ± 0.026; the normalised cell viability under setting [3] was 0.923 ± 0.18; the normalised cell viability under setting [4] stood at 1.001 ± 0.009; the normalised cell viability under setting [5] turned out to be 1.02 ± 0.01; the normalised cell viability under setting [6] is 1.02.
In the case of `CN1CCc2c(cc(O)c(O)c2Cl)C(c2cccc(Cl)c2)C1` (stereo not drawn), the normalised cell viability under setting [1] came out at 1.006 ± 0.0063; the normalised cell viability under setting [2] came to 1.03 ± 0.03; the normalised cell viability under setting [3] stood at 1.01 ± 0.039; the normalised cell viability under setting [4] amounted to 1.017 ± 0.0058; the normalised cell viability under setting [5] was 1; the normalised cell viability under setting [6] stood at 1.013 ± 0.0058.
`CNC(=O)c1nn(C)c2c1C(C)(C)Cc1cnc(Nc3ccc(N4CCN(C)CC4)cc3)nc1-2`: the normalised cell viability under setting [1] was 0.485 ± 0.019; the normalised cell viability under setting [2] turned out to be 0.306 ± 0.002; the normalised cell viability under setting [3] stood at 0.549 ± 0.019; the normalised cell viability under setting [4] turned out to be 0.424 ± 0.013; the normalised cell viability under setting [5] came to 0.282 ± 0.0098; the normalised cell viability under setting [6] is 0.126 ± 0.0072.
Take `CCC(=O)Nc1cccc(Oc2nc(Nc3ccc(N4CCN(C)CC4)cc3OC)ncc2Cl)c1`: the normalised cell viability is, setting by setting: under setting [1], 1.07 ± 0.017; under setting [2], 1.11 ± 0.01; under setting [3], 1.057 ± 0.0058; under setting [4], 1.07 ± 0.035; under setting [5], 1 ± 0.011; under setting [6], 1.01 ± 0.01.

(Values after the supplement of paper PMC8285479.)
